# Bioassay records: PubChem, National Center for Advancing Translational Sciences (NCATS)
# GLP1R cytotox: cytotoxicity in counter-screen for GLP-1R inverse agonists; HEK293 cAMP-luciferase reporter cells, luminescence, 24 h; Potency, µM (titrated, usually from 38.3 µM), hits mostly inhibitors; actives 0.13% (n = 410,000);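 further: loss of luciferase light is scored as toxicity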
#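 MLSMR compounds, 24 hr on cells at 37 deg C/5% CO2; luminescence after luciferase reagent (12 min RT). Inhibition counted as the undesired cytotoxic outcome.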
# GLP1R inv ag: acts as inverse agonist at human GLP-1 receptor; P43220; HEK293 GLP-1R CRE-luciferase, luminescence, 24 h; GLP-1R form is constitutively active; Potency, µM (doses to about 38.3 µM), actives largely listed as inhibitors; actives 1.6% (n = 410,000); AID 624417; further: nearly all actives have a fitted effect of over 55% in size
# Target sequence (P43220 whole entry, looked up): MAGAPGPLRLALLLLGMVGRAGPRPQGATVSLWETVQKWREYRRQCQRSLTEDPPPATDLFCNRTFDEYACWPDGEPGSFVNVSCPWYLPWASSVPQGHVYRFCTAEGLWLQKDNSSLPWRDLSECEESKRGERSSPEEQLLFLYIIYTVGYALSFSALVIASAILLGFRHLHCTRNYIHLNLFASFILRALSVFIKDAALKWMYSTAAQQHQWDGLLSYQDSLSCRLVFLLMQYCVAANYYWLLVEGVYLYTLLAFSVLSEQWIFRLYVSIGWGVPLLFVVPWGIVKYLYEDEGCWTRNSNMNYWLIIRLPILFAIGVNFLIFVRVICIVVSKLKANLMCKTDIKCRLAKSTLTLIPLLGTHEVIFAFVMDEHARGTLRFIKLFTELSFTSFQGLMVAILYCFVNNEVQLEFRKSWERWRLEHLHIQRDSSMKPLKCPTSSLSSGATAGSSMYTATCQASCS
#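 Using stably transfected HEK293 (constitutively active GLP-1R, cAMP-luciferase reporter), compounds were incubated 24 hr and luciferase measured by luminescence.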
# GLP-1R agonist: agonists of human GLP-1 receptor. P43220. HEK293 GLP-1R CRE-luciferase, luminescence, 4-6 h; cells express a hypersensitive GLP-1R form. Potency, µM (titrated, usually from 45.6 µM), most hits filed as activators. actives 0.007% (n = 380,000)
# ClpP mod: qHTS Assay for Activators of ClpP | ATP-dependent Clp protease proteolytic subunit (Bacillus subtilis (strain 168)), P80244 | purified B. subtilis ClpP, FRET peptide cleavage, 20 min | Potency, µM (series often up to 57.5 µM) | actives 1.9% (n = 340,000); active means well fitted falling curve with a large enough effect; inconclusive means small, poorly fitted or top-dose-only effect; inactive means no such curve, though single readings can be large or run the other way; further: the source files actives as falling curves though it sought activators and does not explain the sign; nearly all actives have a fitted effect of over 65% in size
# Target sequence (P80244 whole entry, looked up): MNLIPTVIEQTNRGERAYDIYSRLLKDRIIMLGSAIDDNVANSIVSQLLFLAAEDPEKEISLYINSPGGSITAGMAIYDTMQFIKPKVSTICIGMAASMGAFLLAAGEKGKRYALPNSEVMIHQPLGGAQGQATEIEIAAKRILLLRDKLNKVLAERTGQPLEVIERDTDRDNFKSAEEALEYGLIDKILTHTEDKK
#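 ClpP 10 microg/mL final, pH 8 Tris/KCl buffer with BSA, glycerol, Tween-20; compound pinned in; FRET-FV substrate; RT 20 min; Ex320/Em430; ΔFRET vs ADEP 5.8 microM, DMSO, no enzyme.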
# ClpP validation: validation of B. subtilis ClpP protease hits (inhibitors); Potency, µM (titrated, usually from 57.5 µM), usual class: inhibitors; shares compounds with ClpP mod; purified B. subtilis ClpP, FRET-FV substrate cleavage, 20 min; actives 40% (n = 470); AID 743245; further: nearly all actives have a fitted effect of over 70% in size
# Numbers stand for hits; n = inactive; u = inconclusive; x = no result shown; [ ] = remark or other dose. Only some compounds are listed: those with a hit (about 3.2% of all), similar ones and a draw of the others. Unless noted, the call rests on the fitted dose curve; in most records, active means well fitted curve in the direction sought with a large enough effect; inconclusive means small, poorly fitted or top-dose-only effect, or another doubt; inactive means no such curve, though single readings can be large; an effect the other way counts as inactive or inconclusive.
SMILES,GLP1R cytotox,GLP1R inv ag,GLP-1R agonist,ClpP mod,ClpP validation
CCn1c(=NC(=O)CSC(C)=O)sc2cc(F)ccc21,n,n,n,n,x
COc1ccccc1C1CC(c2ccco2)=NN1c1ccccc1 (centres undefined),n,10µM,n,3.5µM,27µM
COc1cccc(NC(=O)c2cc3c(=O)n(C)c4ccccc4c3n2C)c1,n,n,n,n,22µM
CC(C)N(CC#CC(O)(c1ccccc1)c1ccccc1)CCO,n,n,n,n,x
Cc1cccc(C)c1NC(=O)C(c1cccc2ccccc12)n1c(=O)c(-c2cc3ccccc3[nH]2)nc2ccccc21 (centres undefined),n,u,x,n,n
Cc1ccc(NC(=O)COc2ccccc2C(=O)Nc2ccccc2)cc1,x,x,x,n,x
CCOc1ccccc1CNC(=O)c1cc2c(=O)n(Cc3cccnc3)ccc2nc1C,n,n,x,6.31µM,n
CC1=CC(C)C2C(=O)N(O)C(=O)C2C1 (centres undefined),n,n,n,n,x
C=CCN1C(=O)c2ccc(C(=O)N(C)CC(=O)Nc3ccccc3C(F)(F)F)cc2C1=O,n,n,n,n,x
COc1ccc(CNC(=O)c2ccc(-c3ccccc3)cc2)cc1OC,n,n,n,n,x
COc1ccc(S(=O)(=O)N(C)c2ccc(C(=O)N3CCOCC3)cc2)cc1,n,n,n,2.2µM,n
Cc1ccc(NC(=O)Cn2c(=O)n(Cc3ccc4c(c3)OCO4)c(=O)c3oc4ccccc4c32)cc1C,n,n,x,u,x
COc1ccccc1NC(=O)c1sc2nc(N3CCOCC3)c3c(c2c1N)CCCC3,n,n,n,8.9µM,u
Cc1ccc(SC[C@H](C)CN2CC[C@H](O)CCC2=O)cc1,x,x,x,n,x
COc1ccc(CCN2C(=O)CCC3=C2CCCC3=O)cc1OC,n,n,n,n,x
CC(C)NC(=O)N1CCC(n2nccc2NC(=O)CCOc2ccccc2)CC1,n,n,n,n,x
O=C(Cc1ccc(F)cc1)Nc1cccc(-c2nc3cccnc3s2)c1,n,n,x,8.9µM,n
O=C(CCc1ccc(S(=O)(=O)N2CCOCC2)cc1)N1CCc2ccccc2C1,n[0.307 µM],n[0.307 µM],n,n,n
COc1ccccc1CNC(=O)CSCc1cnn(-c2ccccc2)c1-n1cccc1,n,n,n,n,x
CCc1nn2c(=O)cc(COC(=O)c3cccc(NC(=O)COc4ccccc4)c3)nc2s1,n,n,x,n,x
O=C(NCCC1=CCCCC1)C1CCN(C(=O)N2CCOc3ccc(Cl)cc32)CC1,n,u,x,n,x
CC(C)(C)C1CCc2c(sc(NC(=O)c3ccco3)c2C(N)=O)C1 (centres undefined),n,n,n,n,30.6µM
CC(C)(C)NC(=O)COC(=O)CNC(=O)C1CCCCC1,x,x,x,n,x
COc1cccc(NC(=O)c2cc([N+](=O)[O-])ccc2NCc2cccnc2)c1,u,n,n,n,n
COC(=O)c1cccnc1-n1c(=O)c2cccnc2n(CC(=O)Nc2cccc(C(F)(F)F)c2)c1=O,n,n,x,n,x
SMILES,GLP1R cytotox,GLP1R inv ag,GLP-1R agonist,ClpP mod,ClpP validation
Cc1ccc(Cl)cc1NC(=O)C1CCN(c2nc3ccccc3n3cccc23)CC1,n,n,x,n,x
CC(CC(=O)Nc1ccncc1)c1ccccc1 (centres undefined),n,n,n,n,x
CCOc1ccc(CCNC(=O)Cn2c(C)c3cnn(-c4ccccc4)c(=O)c3c2C)cc1,n,n,x,n,x
CCOc1ccc(CC(=O)Nc2c(C(=O)Nc3ccccc3)oc3ccccc23)cc1OCC,n,n,n,n,u
O=C(NCCN1CCN(C(=O)c2cc3ccccc3oc2=O)CC1)c1cc2ccccc2oc1=O,n,n,n,u,x
O=C(Nc1sc2c(c1C(=O)NC1CCCCC1)CCC2)c1ccco1,n,n,n,n,u
COc1ccc(Cn2ccc3nc(C)c(C(=O)NCc4ccc(SC)cc4)cc3c2=O)cc1,n,n,x,n,24.3µM
CCOc1ccc(-c2nnc(SCC(=O)N(CC)c3cccc(C)c3)o2)cc1,n,n,x,n,x
CCOC(=O)c1noc2nc(C)n(CC(=O)Nc3ccc(Br)cc3C)c(=O)c12,n,u,x,n,x
CNc1cccnc1C=NNC(N)=S,n,n,n,n,x
C=CCNC(=S)N/N=C/c1ccc(C(F)(F)F)cc1,u,u,n,n,x
COc1cc(NC(=O)CSc2ccc(-c3sc(-c4ccccc4)nc3C)nn2)cc(OC)c1,n,n,x,n,x
COc1ccccc1C(=O)Nc1cc(-c2cccc(Br)c2)nn1-c1ccccc1,n,n,x,4µM,19µM
Cc1cc(C)c(OCC(=O)N(Cc2ccco2)Cc2ccco2)c(C)c1,n,u,x,n,x
CC1(NC(=O)N2CCCCC2)CCS(=O)(=O)C1 (centres undefined),n,n,n,n,x
O=C1/C(=C/N(C(=O)c2ccco2)c2ccc(Br)cc2)Sc2ccccc21,n,u,n,n,x
Cc1ccc(NC(=O)CSc2nc3ccccc3nc2Cc2ccccc2)c(Cl)c1,n,n,n,n,x
c1ccc2c(c1)NC1(CCCCCC1)n1c-2nc2ccccc21,n,n,n,n,x
N#C/C(=C/c1ccc(Sc2nc3ccccc3[nH]2)o1)c1cccc(F)c1,n,u,n,n,x
Cc1ccc(Cl)cc1N1CCN(C(CC(C)C)c2nnnn2CC2CCCO2)CC1 (centres undefined),n,n,n,n,x
O=c1c(-c2cc3ccccc3[nH]2)nc2ccccc2n1C(CCc1ccccc1)c1nc2ccccc2[nH]1 (centres undefined),n,3.16µM,x,n,n
CC(C)(C)NC(=O)C(c1ccc(O)cc1)N(Cc1ccco1)C(=O)Cn1nnc(-c2cccs2)n1 (centres undefined),u,n,n,n,x
CCOc1ccc(N2CC(C(=O)Nc3ccc(S(=O)(=O)N4CCCCC4)cc3)CC2=O)cc1 (centres undefined),n,u,n,7.94µM,n
CCOc1cc(CNS(=O)(=O)c2ccc3c(c2)C(C)(C)C(=O)N3)cc(OCC)c1OCC,n,n,x,n,x
CCCn1c(=N)n(CC(=O)c2ccc([N+](=O)[O-])cc2)c2ccccc21,n,n,n,x,x
COc1cccc(NC(=O)CSc2nnc3scc(-c4ccc(Cl)cc4)n23)c1,n,n,x,n,x
Cc1ccn2c(Nc3ccc(C(C)C)cc3)c(-c3ccsc3)nc2c1,n,n,x,3.98µM,n
CCOc1cccc(CC(=O)NCc2ccc3c(c2)CCN3C(=O)c2cccc(C)c2)c1OCC,n,n,n,n,x
